# Assay results: the supplement of paper PMC11001985
# Unmarked numbers belong to inactive results.
# Compound: C#CCNC(=O)CCSSCCC(=O)NCCc1ccc(C=O)c(C=O)c1
# Assay: lysine labeling ratio R10:1 (500 µM / 50 µM probe), SILAC-ABPP in living cells; higher = lower intrinsic lysine reactivity toward the probe, active = 2 or less
# Conditions: HeLa; probe concentrations 500 vs 50 µM
# Procedure, shortened: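 An alkyne-tagged lysine probe with a disulfide linker labelled living HeLa cells in PBS at room temperature at either 50 µM or 500 µM, using SILAC light and heavy cells in forward and reverse label swaps. Lysates were mixed, clicked to biotin-azide, trypsin-digested, enriched on neutravidin, DTT-released, alkylated and measured by LC-MS/MS on a TIMS-TOF Pro. Each lysine's R is the filtered median high-probe/low-probe MS1 peptide ratio, combined as the median over forward and reverse replicates, with 20 as the upper limit.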
# Sequence of UniProt Q13813 (Q13813 whole entry): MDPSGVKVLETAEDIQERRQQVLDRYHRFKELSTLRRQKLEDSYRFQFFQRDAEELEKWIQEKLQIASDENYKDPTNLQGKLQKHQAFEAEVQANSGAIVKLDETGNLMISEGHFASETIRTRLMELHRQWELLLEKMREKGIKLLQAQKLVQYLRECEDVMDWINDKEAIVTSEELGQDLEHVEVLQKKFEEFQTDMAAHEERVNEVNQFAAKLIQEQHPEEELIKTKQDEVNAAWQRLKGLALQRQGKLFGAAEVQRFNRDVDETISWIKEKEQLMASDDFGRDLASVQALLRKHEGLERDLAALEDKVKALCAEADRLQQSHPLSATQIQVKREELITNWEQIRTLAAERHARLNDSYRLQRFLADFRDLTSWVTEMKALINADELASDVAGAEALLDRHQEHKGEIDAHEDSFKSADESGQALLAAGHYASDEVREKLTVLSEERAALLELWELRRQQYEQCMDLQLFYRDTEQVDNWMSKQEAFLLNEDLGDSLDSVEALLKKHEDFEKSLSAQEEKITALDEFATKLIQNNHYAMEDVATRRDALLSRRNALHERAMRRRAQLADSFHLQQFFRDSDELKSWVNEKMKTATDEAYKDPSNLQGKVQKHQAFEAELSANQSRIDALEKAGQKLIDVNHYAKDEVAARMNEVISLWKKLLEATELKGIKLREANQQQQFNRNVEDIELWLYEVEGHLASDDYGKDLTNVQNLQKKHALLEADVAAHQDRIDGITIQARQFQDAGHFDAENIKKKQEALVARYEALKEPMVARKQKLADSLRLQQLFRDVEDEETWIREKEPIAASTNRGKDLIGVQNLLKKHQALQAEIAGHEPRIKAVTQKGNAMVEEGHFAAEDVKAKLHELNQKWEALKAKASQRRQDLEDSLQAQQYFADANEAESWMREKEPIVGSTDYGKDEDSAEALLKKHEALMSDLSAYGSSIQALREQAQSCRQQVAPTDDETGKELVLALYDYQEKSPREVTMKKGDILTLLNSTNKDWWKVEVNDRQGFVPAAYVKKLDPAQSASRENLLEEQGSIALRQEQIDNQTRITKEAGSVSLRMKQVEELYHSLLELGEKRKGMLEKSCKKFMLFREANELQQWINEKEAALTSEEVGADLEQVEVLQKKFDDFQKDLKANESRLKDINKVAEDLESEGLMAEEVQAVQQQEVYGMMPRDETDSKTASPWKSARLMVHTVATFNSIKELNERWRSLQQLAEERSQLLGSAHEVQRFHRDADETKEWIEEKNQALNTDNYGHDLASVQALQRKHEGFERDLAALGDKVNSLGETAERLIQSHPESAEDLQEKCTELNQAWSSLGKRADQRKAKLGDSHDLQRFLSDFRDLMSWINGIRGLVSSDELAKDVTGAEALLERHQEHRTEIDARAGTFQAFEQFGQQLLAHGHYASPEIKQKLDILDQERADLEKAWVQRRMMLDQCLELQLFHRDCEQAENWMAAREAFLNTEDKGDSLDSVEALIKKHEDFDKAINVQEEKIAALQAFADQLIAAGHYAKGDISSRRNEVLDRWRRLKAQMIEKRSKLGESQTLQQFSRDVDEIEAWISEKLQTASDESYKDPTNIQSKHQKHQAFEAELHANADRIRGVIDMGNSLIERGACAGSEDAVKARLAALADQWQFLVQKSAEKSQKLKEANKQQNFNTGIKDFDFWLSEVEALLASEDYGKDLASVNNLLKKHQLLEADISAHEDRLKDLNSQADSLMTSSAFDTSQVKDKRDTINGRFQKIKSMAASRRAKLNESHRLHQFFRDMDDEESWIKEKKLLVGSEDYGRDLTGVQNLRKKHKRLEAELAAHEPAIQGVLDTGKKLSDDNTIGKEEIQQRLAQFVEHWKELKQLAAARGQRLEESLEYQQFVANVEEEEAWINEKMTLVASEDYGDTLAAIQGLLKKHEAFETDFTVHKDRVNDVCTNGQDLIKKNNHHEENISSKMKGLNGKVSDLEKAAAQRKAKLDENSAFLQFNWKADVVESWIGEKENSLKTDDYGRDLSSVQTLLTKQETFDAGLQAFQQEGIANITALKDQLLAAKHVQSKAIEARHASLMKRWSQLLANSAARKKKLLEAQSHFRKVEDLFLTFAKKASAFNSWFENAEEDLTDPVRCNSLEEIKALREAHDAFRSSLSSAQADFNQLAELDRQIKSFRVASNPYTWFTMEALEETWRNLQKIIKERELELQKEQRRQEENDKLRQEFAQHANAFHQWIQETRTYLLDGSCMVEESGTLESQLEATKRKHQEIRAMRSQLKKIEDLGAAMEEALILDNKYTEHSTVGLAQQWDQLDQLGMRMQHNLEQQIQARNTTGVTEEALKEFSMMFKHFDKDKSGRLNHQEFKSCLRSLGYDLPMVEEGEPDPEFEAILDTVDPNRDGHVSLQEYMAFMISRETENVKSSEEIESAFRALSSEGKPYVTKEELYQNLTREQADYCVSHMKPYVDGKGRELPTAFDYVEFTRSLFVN
# Sequence of UniProt O43570 (O43570 whole entry): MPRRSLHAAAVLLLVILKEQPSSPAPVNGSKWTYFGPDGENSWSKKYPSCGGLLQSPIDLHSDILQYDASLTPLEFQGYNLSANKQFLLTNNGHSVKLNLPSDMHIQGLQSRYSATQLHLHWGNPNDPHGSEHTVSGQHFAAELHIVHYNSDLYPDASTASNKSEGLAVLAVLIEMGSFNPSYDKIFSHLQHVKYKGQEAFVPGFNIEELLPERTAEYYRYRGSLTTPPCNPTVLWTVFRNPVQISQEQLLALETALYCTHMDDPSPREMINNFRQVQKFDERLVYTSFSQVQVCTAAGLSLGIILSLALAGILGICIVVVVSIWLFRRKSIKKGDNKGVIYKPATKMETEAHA
# Sequence of UniProt P02787 (P02787 whole entry): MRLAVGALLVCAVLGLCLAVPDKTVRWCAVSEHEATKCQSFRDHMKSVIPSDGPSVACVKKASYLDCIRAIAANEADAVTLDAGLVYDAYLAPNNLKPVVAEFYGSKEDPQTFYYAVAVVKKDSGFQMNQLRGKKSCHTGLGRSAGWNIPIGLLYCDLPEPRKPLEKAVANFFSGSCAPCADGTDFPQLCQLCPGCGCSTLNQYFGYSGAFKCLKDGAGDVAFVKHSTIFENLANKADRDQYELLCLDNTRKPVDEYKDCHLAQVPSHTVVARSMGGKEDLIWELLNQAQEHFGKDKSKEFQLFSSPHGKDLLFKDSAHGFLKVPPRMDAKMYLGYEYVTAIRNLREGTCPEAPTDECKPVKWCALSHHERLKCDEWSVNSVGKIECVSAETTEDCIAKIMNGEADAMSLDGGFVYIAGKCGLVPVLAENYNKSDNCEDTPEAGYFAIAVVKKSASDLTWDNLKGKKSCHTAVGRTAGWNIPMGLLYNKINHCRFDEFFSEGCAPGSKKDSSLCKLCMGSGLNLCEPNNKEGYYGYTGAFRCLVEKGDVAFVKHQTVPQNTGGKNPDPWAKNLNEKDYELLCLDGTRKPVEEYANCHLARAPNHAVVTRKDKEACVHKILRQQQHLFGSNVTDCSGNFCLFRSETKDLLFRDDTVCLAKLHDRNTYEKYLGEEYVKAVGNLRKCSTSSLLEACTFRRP
# Sequence of UniProt P15144 (P15144 whole entry): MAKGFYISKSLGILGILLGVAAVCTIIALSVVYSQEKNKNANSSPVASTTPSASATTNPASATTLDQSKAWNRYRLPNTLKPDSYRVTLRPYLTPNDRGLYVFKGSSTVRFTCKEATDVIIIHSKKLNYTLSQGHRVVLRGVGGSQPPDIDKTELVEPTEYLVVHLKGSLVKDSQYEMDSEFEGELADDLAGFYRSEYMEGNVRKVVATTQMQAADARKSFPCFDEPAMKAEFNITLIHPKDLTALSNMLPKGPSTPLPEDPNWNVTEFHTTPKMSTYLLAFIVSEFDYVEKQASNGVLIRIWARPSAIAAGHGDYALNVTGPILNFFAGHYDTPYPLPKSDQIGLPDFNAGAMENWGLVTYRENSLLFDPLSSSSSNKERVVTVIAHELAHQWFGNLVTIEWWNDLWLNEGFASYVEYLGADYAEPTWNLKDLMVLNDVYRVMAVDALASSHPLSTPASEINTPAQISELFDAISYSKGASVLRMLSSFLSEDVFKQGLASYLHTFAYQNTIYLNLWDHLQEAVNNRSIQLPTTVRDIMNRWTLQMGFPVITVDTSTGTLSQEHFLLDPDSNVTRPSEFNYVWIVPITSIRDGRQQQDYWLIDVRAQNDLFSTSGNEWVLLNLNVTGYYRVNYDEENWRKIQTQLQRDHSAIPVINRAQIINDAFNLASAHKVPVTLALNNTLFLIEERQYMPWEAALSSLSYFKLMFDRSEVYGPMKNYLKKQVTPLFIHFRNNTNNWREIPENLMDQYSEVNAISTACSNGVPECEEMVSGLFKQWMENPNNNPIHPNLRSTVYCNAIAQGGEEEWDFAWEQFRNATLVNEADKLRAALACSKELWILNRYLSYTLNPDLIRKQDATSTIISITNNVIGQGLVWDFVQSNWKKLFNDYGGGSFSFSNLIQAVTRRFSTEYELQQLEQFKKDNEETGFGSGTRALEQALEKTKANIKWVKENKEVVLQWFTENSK
# Sequence of UniProt Q9BS26 (Q9BS26 whole entry): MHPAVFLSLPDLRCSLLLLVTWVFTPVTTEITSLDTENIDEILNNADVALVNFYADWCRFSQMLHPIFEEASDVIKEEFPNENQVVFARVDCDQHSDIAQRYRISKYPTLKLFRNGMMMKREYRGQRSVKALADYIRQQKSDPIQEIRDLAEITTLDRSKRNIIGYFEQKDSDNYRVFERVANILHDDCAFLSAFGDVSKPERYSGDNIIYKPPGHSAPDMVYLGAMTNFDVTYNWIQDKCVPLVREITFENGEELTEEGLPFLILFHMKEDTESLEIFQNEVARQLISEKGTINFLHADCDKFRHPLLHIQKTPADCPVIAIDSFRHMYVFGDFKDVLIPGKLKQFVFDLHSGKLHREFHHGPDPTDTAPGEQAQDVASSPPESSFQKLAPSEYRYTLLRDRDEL
row,Target,lysine labeling ratio R10:1
1,UniProt P26639 (lysine site: K213),0.782 (active)
2,KRT18 (lysine site: K118) (UniProt P05783),6.22
3,EGFR (lysine site: K328) (UniProt P00533),3.46
4,MET (lysine site: K600) (UniProt P08581),1.67 (active)
5,UniProt O43570 (lysine site: K279),2.86
6,UniProt P05787 (lysine site: K465),5.11
7,MCAM (lysine site: K182) (UniProt P43121),3.4
8,UniProt Q8WXI7 (lysine site: K12309),6.26
9,SLC39A6 (lysine site: K249) (UniProt Q13433),3.94
10,IGF2R (lysine site: K1862) (UniProt P11717),1.81 (active)
11,XRCC6 (lysine site: K299) (UniProt P12956),1.09 (active)
12,MYH9 (lysine site: K1219) (UniProt P35579),2.49
13,UniProt P61978 (lysine site: K34),3.82
14,FN1 (lysine site: K149) (UniProt P02751),1.99 (active)
15,ANPEP (lysine site: K104) (UniProt P15144),1.17 (active)
16,B4GAT1 (lysine site: K60) (UniProt O43505),7.79
17,MSN (lysine site: K316) (UniProt P26038),1.47 (active)
18,UniProt Q9NYQ6 (lysine site: K2118),2.31
19,MAGT1 (lysine site: K66) (UniProt Q9H0U3),4.14
20,EZR (lysine site: K64) (UniProt P15311),0.907 (active)

row,Target,lysine labeling ratio R10:1
1,UniProt Q9UKX5 (lysine site: K256),5.46
2,RPL28 (lysine site: K72) (UniProt P46779),2.12
3,CPNE1 (lysine site: K73) (UniProt Q99829),2.97
4,BCAP31 (lysine site: K176) (UniProt P51572),0.745 (active)
5,EEF2 (lysine site: K498) (UniProt P13639),3.9
6,UniProt Q9BS26 (lysine site: K130),2.57
7,DDX5 (lysine site: K56) (UniProt P17844),2.69
8,UniProt O95980 (lysine site: K747),1.22 (active)
9,CDCP1 (lysine site: K413) (UniProt Q9H5V8),1.38 (active)
10,UniProt Q86V81 (lysine site: K235),2.42
11,UniProt Q15365 (lysine site: K314),1.71 (active)
12,TF (lysine site: K135) (UniProt P02787),1.26 (active)
13,SPTAN1 (lysine site: K1750) (UniProt Q13813),2.19
14,RPS19 (lysine site: K97) (UniProt P39019),1.48 (active)
15,ALCAM (lysine site: K76) (UniProt Q13740),6.62
16,SPTAN1 (lysine site: K2052) (UniProt Q13813),3.09
17,UniProt Q16363 (lysine site: K1068),2.52
18,CD99L2 (lysine site: K86) (UniProt Q8TCZ2),3.94
19,HNRNPL (lysine site: K493) (UniProt P14866),1.94 (active)
20,UniProt P14618 (lysine site: K66),1.62 (active)
